Key:
Test in all cases: log2 ratio of Biotin-Ahx-Ub-VS probe labelling (fragment/DMSO); higher = less target engagement (more negative = stronger competition), active = hit call of the paper (q ≤ 0.05, log2 ratio ≤ -1)
Details in all cases: compound concentration: 200 uM; treatment time: 3 h
USP16 = USP16 (UniProt Q9Y5T5)
Outline: (§1)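 Labelled DUBs from HEK293T lysate were NeutrAvidin-enriched, digested with LysC and trypsin, and run by diaPASEF LC-MS/MS. Before that, each 495 µg sample in Tris/CHAPS/IGEPAL buffer with protease inhibitors was treated in triplicate with fragment at 200 µM or vehicle for 3 h, then with Biotin-Ahx-Ub-VS at 0.5 µM final for 1 h. Values are average log2 ratios of fragment over vehicle by unpaired t-test, based on global-median-normalised Spectronaut label-free quantities from proteins with ≥2 unique peptides.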

USP19 = biological target: T1, USP19 (UniProt O94966)
T1 sequence (whole entry): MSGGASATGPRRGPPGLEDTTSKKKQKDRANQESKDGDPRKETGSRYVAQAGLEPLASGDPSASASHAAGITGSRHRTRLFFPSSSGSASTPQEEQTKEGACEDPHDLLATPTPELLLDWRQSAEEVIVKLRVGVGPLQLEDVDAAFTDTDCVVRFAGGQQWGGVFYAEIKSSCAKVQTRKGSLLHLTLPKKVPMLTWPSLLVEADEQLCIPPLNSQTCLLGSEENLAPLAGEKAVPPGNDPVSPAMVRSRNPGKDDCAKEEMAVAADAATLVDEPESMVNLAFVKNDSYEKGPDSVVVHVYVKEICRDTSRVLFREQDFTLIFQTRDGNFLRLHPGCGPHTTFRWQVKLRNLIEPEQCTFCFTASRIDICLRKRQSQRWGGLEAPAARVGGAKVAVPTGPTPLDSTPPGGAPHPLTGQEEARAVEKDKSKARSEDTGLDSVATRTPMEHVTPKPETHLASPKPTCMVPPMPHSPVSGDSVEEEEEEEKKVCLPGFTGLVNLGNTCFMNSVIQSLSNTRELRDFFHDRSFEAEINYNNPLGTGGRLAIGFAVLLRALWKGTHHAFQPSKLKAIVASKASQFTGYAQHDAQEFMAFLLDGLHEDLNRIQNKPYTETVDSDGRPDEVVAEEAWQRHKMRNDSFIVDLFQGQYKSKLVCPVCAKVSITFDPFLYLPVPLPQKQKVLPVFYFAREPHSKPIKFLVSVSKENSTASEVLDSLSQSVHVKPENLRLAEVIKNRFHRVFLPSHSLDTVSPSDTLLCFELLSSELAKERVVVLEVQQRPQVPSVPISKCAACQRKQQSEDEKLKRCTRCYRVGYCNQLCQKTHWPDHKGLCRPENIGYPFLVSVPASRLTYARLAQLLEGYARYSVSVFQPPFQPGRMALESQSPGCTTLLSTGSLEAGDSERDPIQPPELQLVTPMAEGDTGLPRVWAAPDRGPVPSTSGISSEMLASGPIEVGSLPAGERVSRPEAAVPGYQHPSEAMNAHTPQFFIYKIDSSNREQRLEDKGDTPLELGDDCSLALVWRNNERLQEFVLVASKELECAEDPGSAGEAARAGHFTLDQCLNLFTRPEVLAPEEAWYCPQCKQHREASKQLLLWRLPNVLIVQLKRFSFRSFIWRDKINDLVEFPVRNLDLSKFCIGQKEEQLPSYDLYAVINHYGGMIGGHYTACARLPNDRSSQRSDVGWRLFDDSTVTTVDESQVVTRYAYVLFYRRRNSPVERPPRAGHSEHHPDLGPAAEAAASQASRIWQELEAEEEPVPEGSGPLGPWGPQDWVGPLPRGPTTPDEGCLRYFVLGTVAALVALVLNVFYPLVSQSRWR
Outline: as §1

USP24 = USP24 (UniProt Q9UPU5)
Chain of USP24 (Q9UPU5 whole entry): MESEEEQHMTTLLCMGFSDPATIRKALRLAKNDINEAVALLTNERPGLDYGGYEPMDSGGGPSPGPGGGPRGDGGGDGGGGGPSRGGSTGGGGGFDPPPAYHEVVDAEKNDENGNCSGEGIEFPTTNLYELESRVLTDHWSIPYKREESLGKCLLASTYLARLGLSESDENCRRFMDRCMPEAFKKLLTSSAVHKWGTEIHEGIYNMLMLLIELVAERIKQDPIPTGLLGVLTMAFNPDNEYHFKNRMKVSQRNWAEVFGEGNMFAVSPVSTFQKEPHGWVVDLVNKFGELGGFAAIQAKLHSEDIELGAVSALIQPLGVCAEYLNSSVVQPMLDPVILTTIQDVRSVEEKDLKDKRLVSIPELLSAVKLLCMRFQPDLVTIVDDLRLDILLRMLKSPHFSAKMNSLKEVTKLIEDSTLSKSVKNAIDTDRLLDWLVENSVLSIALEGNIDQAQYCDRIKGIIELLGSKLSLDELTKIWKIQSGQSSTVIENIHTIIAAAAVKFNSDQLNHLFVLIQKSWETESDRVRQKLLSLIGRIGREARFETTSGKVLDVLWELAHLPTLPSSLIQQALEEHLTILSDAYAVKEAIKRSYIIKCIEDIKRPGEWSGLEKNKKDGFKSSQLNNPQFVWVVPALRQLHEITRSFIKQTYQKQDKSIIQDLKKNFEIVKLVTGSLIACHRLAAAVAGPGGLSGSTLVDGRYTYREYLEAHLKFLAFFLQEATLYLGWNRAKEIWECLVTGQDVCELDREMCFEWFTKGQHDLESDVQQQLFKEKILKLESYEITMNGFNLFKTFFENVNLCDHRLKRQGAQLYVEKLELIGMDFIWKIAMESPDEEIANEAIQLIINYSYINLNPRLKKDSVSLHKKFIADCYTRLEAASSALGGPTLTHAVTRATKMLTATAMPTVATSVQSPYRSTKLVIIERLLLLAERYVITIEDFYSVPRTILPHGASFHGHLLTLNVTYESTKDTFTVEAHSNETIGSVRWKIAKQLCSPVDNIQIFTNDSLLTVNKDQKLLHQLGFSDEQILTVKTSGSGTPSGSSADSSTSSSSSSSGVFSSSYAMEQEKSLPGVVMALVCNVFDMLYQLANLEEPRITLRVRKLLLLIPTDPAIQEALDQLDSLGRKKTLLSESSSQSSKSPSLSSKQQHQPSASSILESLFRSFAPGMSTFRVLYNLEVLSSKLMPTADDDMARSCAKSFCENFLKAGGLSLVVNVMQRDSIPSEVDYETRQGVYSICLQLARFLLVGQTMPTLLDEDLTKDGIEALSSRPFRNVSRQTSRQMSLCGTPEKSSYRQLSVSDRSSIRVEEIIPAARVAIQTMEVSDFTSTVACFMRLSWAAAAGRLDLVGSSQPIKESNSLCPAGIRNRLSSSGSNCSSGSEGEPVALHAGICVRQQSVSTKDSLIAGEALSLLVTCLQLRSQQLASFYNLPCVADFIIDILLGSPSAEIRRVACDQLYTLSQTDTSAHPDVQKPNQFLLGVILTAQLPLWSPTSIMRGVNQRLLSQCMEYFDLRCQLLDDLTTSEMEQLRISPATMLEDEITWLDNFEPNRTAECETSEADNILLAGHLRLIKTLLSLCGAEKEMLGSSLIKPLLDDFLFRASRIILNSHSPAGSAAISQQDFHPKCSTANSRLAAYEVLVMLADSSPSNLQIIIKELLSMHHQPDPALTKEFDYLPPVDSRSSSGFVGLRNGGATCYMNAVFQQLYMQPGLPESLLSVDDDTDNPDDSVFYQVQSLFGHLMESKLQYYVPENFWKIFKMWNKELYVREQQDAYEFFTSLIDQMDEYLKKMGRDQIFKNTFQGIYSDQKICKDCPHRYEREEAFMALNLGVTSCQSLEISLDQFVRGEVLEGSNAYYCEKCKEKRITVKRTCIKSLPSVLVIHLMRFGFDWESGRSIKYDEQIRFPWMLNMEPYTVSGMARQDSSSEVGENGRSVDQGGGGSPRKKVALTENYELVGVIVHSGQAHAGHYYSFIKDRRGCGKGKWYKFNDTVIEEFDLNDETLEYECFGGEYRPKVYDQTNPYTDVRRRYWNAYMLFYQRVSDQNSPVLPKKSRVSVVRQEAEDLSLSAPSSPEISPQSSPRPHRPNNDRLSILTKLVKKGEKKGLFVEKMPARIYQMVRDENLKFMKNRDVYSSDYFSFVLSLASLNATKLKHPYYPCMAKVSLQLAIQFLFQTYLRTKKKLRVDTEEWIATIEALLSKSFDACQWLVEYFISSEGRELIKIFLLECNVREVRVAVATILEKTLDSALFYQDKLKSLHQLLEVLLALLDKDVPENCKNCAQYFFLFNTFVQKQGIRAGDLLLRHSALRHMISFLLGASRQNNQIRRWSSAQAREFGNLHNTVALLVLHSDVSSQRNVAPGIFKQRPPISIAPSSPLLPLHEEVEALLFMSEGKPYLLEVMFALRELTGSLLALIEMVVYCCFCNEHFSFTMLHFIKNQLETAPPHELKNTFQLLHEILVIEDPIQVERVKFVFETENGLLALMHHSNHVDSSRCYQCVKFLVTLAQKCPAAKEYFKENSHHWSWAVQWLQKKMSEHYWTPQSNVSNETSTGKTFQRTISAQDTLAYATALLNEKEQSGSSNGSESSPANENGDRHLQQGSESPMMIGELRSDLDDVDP
Outline: as §1

USP25 = biological target: T2, USP25 (UniProt Q9UHP3)
T2 sequence (whole entry): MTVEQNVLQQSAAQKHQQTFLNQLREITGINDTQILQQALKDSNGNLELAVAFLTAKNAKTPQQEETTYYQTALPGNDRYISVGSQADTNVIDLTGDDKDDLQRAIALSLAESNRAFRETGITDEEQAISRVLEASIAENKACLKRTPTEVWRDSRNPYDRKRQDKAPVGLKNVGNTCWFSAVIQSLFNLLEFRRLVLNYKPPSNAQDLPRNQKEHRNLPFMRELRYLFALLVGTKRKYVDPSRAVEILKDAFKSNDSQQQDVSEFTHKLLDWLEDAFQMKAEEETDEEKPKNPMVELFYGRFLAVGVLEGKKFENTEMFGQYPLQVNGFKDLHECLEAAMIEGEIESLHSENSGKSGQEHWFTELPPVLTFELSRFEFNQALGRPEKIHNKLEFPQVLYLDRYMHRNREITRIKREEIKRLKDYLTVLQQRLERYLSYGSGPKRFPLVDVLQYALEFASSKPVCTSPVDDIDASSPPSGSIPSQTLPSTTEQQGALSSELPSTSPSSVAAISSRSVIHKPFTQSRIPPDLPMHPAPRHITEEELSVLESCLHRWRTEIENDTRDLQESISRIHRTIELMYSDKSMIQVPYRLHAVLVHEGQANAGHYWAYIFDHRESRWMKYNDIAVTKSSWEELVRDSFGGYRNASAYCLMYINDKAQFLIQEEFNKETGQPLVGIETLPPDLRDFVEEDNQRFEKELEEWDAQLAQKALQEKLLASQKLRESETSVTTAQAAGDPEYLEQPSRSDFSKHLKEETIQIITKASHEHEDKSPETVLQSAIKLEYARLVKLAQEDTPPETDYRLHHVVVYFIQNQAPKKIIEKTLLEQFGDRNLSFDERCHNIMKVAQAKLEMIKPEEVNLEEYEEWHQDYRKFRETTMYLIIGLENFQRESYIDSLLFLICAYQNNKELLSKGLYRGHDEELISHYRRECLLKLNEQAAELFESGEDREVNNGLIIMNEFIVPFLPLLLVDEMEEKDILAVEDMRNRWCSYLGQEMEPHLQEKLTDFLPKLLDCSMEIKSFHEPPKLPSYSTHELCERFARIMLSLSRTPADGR
Outline: as §1

USP28 = biological target: T3, USP28 (UniProt Q96RU2)
T3 sequence (whole entry): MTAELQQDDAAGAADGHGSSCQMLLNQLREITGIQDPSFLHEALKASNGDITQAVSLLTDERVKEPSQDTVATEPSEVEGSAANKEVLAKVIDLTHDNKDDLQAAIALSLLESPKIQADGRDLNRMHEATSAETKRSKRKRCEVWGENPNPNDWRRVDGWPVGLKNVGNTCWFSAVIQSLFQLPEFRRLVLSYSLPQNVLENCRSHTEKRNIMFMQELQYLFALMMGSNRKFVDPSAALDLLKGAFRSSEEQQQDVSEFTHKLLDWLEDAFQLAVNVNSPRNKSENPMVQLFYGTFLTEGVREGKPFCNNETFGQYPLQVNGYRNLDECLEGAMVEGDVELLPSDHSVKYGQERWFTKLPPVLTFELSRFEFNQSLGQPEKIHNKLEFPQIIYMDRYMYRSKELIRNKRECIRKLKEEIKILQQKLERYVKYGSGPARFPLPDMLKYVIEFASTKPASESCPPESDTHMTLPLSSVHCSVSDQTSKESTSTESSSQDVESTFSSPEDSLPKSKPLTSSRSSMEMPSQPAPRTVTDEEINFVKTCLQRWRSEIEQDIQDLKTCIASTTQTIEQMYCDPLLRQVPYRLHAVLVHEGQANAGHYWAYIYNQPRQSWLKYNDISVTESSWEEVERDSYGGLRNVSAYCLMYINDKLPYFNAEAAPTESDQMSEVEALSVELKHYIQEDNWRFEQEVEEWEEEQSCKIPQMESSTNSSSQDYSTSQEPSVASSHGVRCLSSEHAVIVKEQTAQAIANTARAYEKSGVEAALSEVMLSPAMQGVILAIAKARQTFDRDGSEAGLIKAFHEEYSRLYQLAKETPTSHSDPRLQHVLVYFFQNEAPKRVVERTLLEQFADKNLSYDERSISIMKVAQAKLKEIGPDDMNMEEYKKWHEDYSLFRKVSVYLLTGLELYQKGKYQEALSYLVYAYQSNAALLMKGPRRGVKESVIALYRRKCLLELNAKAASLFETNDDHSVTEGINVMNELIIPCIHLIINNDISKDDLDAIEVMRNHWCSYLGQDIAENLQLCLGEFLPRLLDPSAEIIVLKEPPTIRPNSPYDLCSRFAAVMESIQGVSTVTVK
Outline: as §1

Measured: log2 ratio of Biotin-Ahx-Ub-VS probe labelling

Chain of USP16 (Q9Y5T5 whole entry, looked up, the tested form may be a part): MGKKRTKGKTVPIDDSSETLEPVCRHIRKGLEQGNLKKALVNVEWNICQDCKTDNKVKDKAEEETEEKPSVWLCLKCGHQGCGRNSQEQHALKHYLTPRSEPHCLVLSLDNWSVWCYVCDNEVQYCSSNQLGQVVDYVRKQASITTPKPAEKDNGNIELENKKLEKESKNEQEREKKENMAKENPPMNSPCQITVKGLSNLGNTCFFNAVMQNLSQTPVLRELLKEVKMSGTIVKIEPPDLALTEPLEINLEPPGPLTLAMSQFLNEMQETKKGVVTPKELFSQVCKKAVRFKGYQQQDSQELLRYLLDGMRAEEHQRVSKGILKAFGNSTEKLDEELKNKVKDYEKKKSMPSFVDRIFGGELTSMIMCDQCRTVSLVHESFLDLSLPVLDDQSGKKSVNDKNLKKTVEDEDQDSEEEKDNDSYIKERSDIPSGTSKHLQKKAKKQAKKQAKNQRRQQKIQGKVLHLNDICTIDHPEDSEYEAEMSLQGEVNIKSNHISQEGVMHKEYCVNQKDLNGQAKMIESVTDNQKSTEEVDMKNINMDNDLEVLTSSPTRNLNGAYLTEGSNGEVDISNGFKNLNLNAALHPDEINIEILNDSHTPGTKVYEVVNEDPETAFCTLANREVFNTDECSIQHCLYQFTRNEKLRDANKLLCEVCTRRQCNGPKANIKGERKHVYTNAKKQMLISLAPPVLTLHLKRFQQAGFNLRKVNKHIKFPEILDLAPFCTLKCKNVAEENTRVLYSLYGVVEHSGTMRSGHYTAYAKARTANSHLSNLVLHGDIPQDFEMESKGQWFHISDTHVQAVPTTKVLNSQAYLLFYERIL

CC(O)CC1CCN(C(=O)CCl)CC1 (stereo not given)
inactive: USP16 -0.771 | USP19 -0.322 | USP24 -0.234 | USP25 -0.398 | USP28 -0.223
